# In PubChem BioAssay (NCI):
# The panel holds about 83,000 compounds, 20% with a hit somewhere; the sample as a whole holds those more often.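 Single-concentration screen, 48 h exposure, 96-well plates. Endpoint: percent growth. Below 10 = active.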 Activity calls are given as the source filed them.
# System: A549/ATCC NSCLC
# Assay: NCI-60 one-dose screen, 48 h (100 = growth as untreated, 0 = no growth, -100 = all killed)
# Details: 10 µM unless noted
row,Structure (SMILES),growth
1,CN1CCN(CCCOc2ccc3nc(Nc4ccc(F)c(F)c4)ccc3c2)CC1,16.1% (inactive)
2,CC(CN1CCCCC1)C(=O)c1ccccc1 (centres undefined),98% (inactive)
3,Cc1cc(/C=C\c2ccc3ccccc3[n+]2C)c(O)c2ncccc12,12% (inactive)
4,COc1ccc2cc(-c3cc(OC)c(OC)c(OC)c3)c(=O)oc2c1,42.1% (inactive)
5,Cc1ccc(C2SCC(=O)N2Cc2ccccc2)cc1 (centres undefined),102% (inactive)
6,Cc1ccc(S(=O)(=O)Oc2cc(OS(=O)(=O)c3ccc(C)cc3)cc(OS(=O)(=O)c3ccc(C)cc3)c2)cc1,97.5% (inactive)
7,CS(=O)c1cccc(-c2ccc3nc(N)n(-c4ccc(C(F)(F)F)cc4)c(=O)c3c2)c1 (centres undefined),93.4% (inactive)
8,Clc1ccc(-c2c3ccc(=[N+]4CCCCC4)cc-3oc3cc(N4CCCCC4)ccc23)cc1,-67.4% (active)
9,O=C1Nc2ccccc2/C1=C/c1cn(C(=O)c2c(Cl)cccc2Cl)c2ccccc12,36.7% (inactive)
10,CC1CC(C(C)(C)C)C(=O)C(C(C)(C)C)C1 (centres undefined),100% (inactive)
11,COc1ccc(-c2nc(SCCC(C)C)nc(N/N=C\c3ccccc3O)c2C#N)cc1,78.2% (inactive)
12,O=C1CCc2c(sc3[nH]c(=S)n(-c4ccc(OC(F)(F)F)cc4)c(=O)c23)C1,77.1% (inactive)
13,CC(C)CC(NC(=O)CN(Cc1ccccc1)S(C)(=O)=O)C(=O)O (centres undefined),96.5% (inactive)
14,COc1cc(N=Nc2ccc(N)cc2)c(OC)cc1N=Nc1ccccc1.[Cl][Zn][Cl],110% (inactive)
15,CCC1(C2CCCC2)NC(=O)NC1=O (centres undefined),104% (inactive)
16,Cc1ccc(C(=O)C2=C(O)C(=O)N(Cc3cccnc3)C2c2ccccc2F)o1 (centres undefined),87.3% (inactive)
17,COc1cccc(-c2nc3sccn3c2/C=C/C(=O)c2ccc(C(F)(F)F)cc2)c1,85.1% (inactive)
18,COc1ccc2c(c1)C(=O)/C(=C/c1ccc(OCC(=O)Nc3nccs3)cc1)O2,84.9% (inactive)
19,CC/C=C/C/C=C/C/C=C/C/C=C/C/C=C/C/C=C/CCC(=O)Nc1ccn([C@@H]2O[C@H](CO)[C@@H](O)C2(F)F)c(=O)n1,17.6% (inactive)
20,NC(=N\N=C/c1ccccc1[N+](=O)[O-])/C(N)=N\N=C/c1ccccc1[N+](=O)[O-],114% (inactive)
21,O=C(Cc1ccc(F)c(F)c1)Nc1cc(C2(C(F)(F)F)CC2)nn1Cc1ccccc1,9.17% (active)
22,O=C(/C=C/c1ccc(Cl)nc1)c1ccc(Cl)cc1Cl,94.4% (inactive)
23,O=C(Nc1ccccc1Cl)Oc1ccc(-c2ccccc2)cc1,104% (inactive)
24,CN(c1ccccc1)c1ccc2c(c1)OCCC21CC1Nc1cnccc1C(=O)O (centres undefined),83.4% (inactive)
